Among the data in PubChem BioAssay AID743269 (The Scripps Research Institute Molecular Screening Center, 2014) are inhibition values, retold here.

Structures are written as SMILES. Values joined by “and” are separate entries in the source; they are usually repeats but may differ in a detail not shown here. Identical values can stand only once. Hit rate of the full screen: of about 370,000 compounds, about 2,400 (0.65%) were called active.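 How the source made its calls: active means inhibition above the screen-wide mean plus 3 SD (cut at about 13% in these data); inactive means the rest.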 The entries come from a sample that favours actives as a whole. More than one record can exist for a structure, and the calls need not agree.

The test concerns HIV-1 integrase (with human LEDGF/p75). Kind of test: blockers of LEDGF/p75-dependent integrase strand transfer – biochemical, TR-FRET, high throughput, primary screen (AID 743269).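 Further: signal is the Cy5 over europium emission ratio at 671 and 618 nm; 0% = plate median of compound wells.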 As to conditions: TR-FRET IN-LEDGF/p75 DNA integration, Eu/Cy5; at 3.7 µM; stronger effect = higher value. A general note: TR-FRET usually uses a lanthanide donor and a delayed reading to cut background.
In general, inhibition refers to the relative decrease from the control value, in per cent. With `Cc1cc(C)nc(NC(=S)N2CCN(c3ccc(C(F)(F)F)cn3)CC2)c1`, the inhibition was 4.81% (inactive).

Turning to `CCOC(=O)C1=C(C)c2ccccc2OC1C(=O)OCC` (configuration not stated), the inhibition was 0.5% (inactive).

Regarding `Cc1sc2nc(SCC(=O)c3ccc(O)c(O)c3)n(Cc3ccco3)c(=O)c2c1C`, the inhibition is 34.8% (active).

For the compound `CCCCCCCCNS(=O)(=O)/C=C/c1cc(C)ccc1CNC(=O)OC(C)(C)C`, the inhibition was -0.25% (inactive).

Turning to `COc1ccc(C2Nc3ccccc3C(=O)N2Cc2cccs2)cc1COc1c(C)cccc1C` (configuration not stated), the inhibition was -0.72% (inactive).

For `O=C(NCC1COc2ccccc2O1)c1ccc(NC(=O)c2cc(F)ccc2F)cc1` (configuration not stated), the inhibition is -2.1% (inactive).

Turning to `Cc1ccccc1C(=O)N1CCC(C(=O)Oc2ccc(C#N)cc2)CC1`, the inhibition was -4.31% (inactive).

Consider `CO/N=C(\C(=O)N[C@@H]1C(=O)N2C(C(=O)O)=C(COC(C)=O)CS[C@H]12)c1csc(N)n1` (stereo in doubt), for which the inhibition is 14.1% (active) and 6.2% (inactive) and 17.6% (active).

Consider `Oc1ccc(N=Cc2sc3ccccc3c2Cl)cc1`, for which the inhibition was 27.5% (active).

Turning to `C=CCN1[C@H](CC(C)C)COc2cccc(N3CCCC3)c2S1(=O)=O`, the inhibition was -3.3% (inactive).

In the case of `CCn1c2ccccc2c2cc(NC(=O)CSc3nnc(-c4ccccc4)n3-c3ccc(C)cc3)ccc21`, the inhibition is 0.64% (inactive).

In the case of `COC(=O)c1ccc(COc2ccc(/C=C/C(=O)c3ccc(OC)c(CSCC(=O)O)c3)cc2OC)cc1`, the inhibition is 1.77% (inactive).

In the case of `Cc1ccc(C(=O)N/C(=C/c2cccs2)C(=O)N2CCCCC2)cc1`, the inhibition was 33% (active).

For the compound `NNc1cccc(C=Cc2ccccc2)cc1=O`, the inhibition is 29.3% (active).

As to `c1coc(CCNc2ncnc3ccc(-c4ccc5c(c4)OCO5)cc23)c1`, the inhibition was 2.41% (inactive).

Consider `COc1ccc2c(C(C)c3ccc(N)cc3)cn(C)c2c1` (configuration not stated), for which the inhibition is 3.86% (inactive).

Turning to `O=S(=O)(Cc1noc(-c2ccc(OC(F)(F)F)cc2)n1)c1ccc(F)cc1`, the inhibition was 0.93% (inactive).

`C=C(C)C#CC(Cc1ccccc1)NCC1CC1` (configuration not stated): the inhibition was -6.26% (inactive).

As for `CCOC(=O)[C@]12CCCC=C1N(Cc1ccc(OC)cc1)C(=O)[C@@H]2CC(=O)NCc1cccs1`, the inhibition was 0.74% (inactive).

For the compound `CC(C)(C)OC(=O)NCCc1ccccc1/C=C/S(=O)(=O)NCc1ccc(F)cc1`, the inhibition was -1.63% (inactive).

With `COC(=O)[C@]12C[C@H](CC(=O)NCc3ccccc3)C(=O)N(Cc3ccccc3)C1=C[C@H](COCc1ccccc1)O[C@@H]2C`, the inhibition is -1.62% (inactive).

For the compound `O=C(CN1CCC(NC(=O)NCc2ccccc2)CC1)Nc1ccc2c(c1)OCCO2`, the inhibition was 0.58% (inactive).
